TDP1 cell CPT: qHTS for Inhibitors of human tyrosyl-DNA phosphodiesterase 1 (TDP1): qHTS in cells in presence of CPT; chicken DT40 Tdp1-/-;hTDP1 cells + 20 nM CPT, ATP luminescence, 48 h; Potency, µM (doses to about 46.2 µM), most hits filed as inhibitors; hit rate 12% among 420,000; also: nearly all actives have a fitted effect of over 55% in size
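Cell growth measured by CellTiter-Glo luminescence after a minimum 48 h, 37 C compound exposure with 20 nM CPT in Tdp1-knockout DT40 cells stably expressing hTDP1, seeded 400/well; qHTS titration format.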
KB-V1 MDR tox: qHTS assay for MDR1-selective chemotherapeutics: Primary screen using the drug-selected MDR subline cells KB-V1; KB-V1 MDR cells viability, CellTiter-Glo, 72 h; Potency, µM (top dose mostly 46.1 µM), hits mostly cytotoxic; hit rate 3.4% among 400,000; also: nearly all actives have a fitted effect of over 60% in size
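Cytotoxicity toward P-gp-expressing KB-V1 cells was determined as loss of CellTiter-Glo luminescence after 72 h at 37 degrees C. Compounds were tested in quantitative HTS format across a concentration range, with curves fitted to normalized data.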
TDP1 cell noCPT: qHTS for Inhibitors of human tyrosyl-DNA phosphodiesterase 1 (TDP1): qHTS in cells in absence of CPT | AID 686978, 2013 | hit rate 15% among 420,000 | DT40 Tdp1-/- hTDP1 cells, no CPT, ATP luminescence, 48 h | Potency, µM (highest dose often 46.2 µM), most hits filed as inhibitors; also: nearly all actives have a fitted effect of over 55% in size
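Luminescent ATP content (CellTiter-Glo) served as the growth readout. Knockout chicken DT40 cells expressing human TDP1 were exposed to compounds without camptothecin for a minimum 48 hr at 37 °C.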
KB-3-1 tox: qHTS assay for MDR1-selective chemotherapeutics: Primary screen using the parental adenocarcinoma cell KB-3-1 | KB-3-1 viability, CellTiter-Glo ATP luminescence, 72 h | Potency, µM (doses to about 46.1 µM), most hits filed as cytotoxic | hit rate 1.4% among 400,000; also: nearly all actives have a fitted effect of over 60% in size
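Cytotoxicity in the drug-sensitive parental line KB-3-1 was scored as loss of CellTiter-Glo luminescence following 72 h incubation with compound. Values come from curve fitting of normalized concentration-response data.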
HT1080 IDH1KD tx: qHTS for induction of synthetic lethality in tumor cells producing 2HG: qHTS for the HT-1080-IDH1KD cell line | hit rate 2% among 360,000 | Potency, µM (highest dose often 46.1 µM), hits mostly cytotoxic | HT-1080 IDH1 knockdown viability, ATP luminescence, 48 h
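CellTiter-Glo luminescence after 48 h compound exposure at 37 degrees C of IDH1-knockdown HT-1080 cells in 5% FBS RPMI. %Activity scaled between DMSO wells and cell-free media wells, with curves fitted and assigned curve classes.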
HT1080NT lethal: qHTS for induction of synthetic lethality in tumor cells producing 2HG: qHTS for the HT-1080-NT fibrosarcoma cell line; HT-1080-NT fibrosarcoma viability, CellTiter-Glo ATP luminescence, 48 h; Potency, µM (titrated, usually from 46.1 µM), usual class: cytotoxic; AID 686970, 2013; hit rate 1.6% among 360,000;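 also: NT is the 2HG producing partner of a matched IDH1 knockdown line; nearly all actives have a fitted effect of over 55% in size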
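Compounds were tested in concentration-response format on HT-1080-NT cells for 48 hours at 37 degrees C. Cell viability came from CellTiter-Glo luminescence; curves were classified by r2, response magnitude and activity.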
Numbers stand for hits; i = inactive; ? = inconclusive; nt = not tested or not shown; [ ] = dose if it differs, or a comment. Hits are enriched below; roughly 19% of the tested compounds scored in any of these assays. Calls follow the shape of the dose curve; as a rule, active = well fitted curve in the direction sought with a large enough effect; inconclusive = small, poorly fitted or top-dose-only effect, or another doubt; inactive = no such curve, though single readings can be large; an effect the other way counts as inactive or inconclusive.

SMILES	TDP1 cell CPT	KB-V1 MDR tox	TDP1 cell noCPT	KB-3-1 tox	HT1080 IDH1KD tx	HT1080NT lethal
COc1ccc(OCc2cc(C(=O)N(Cc3nccn3C)C(C)C)no2)c2ccccc12	21µM	i	12µM	i	i	i
Cc1cc(C(=O)NC2CCCc3c2cnn3-c2cccc(C)c2C)n(C)n1 (stereo unspecified)	0.146µM	?	0.206µM	i	?	?
COC(=O)c1ccccc1NC(=O)CCc1c(C)nc2c(c(C)nn2-c2ccccc2)c1C	i	i	i	i	nt	nt
Cc1ccccc1OCCC(=O)Nc1cc(S(=O)(=O)N2CCCCC2)ccc1N1CCN(C)CC1	?	i	?	i	i	?
CN1OC[C@@H]2CN3C(=O)N(c4ccccc4)c4ccccc4[C@@H]3C[C@@H]21	?	i	i	i	i	i
COc1ccccc1N1CC(C(=O)OCC(=O)c2c(N)n(C)c(=O)n(C)c2=O)CC1=O (stereo unspecified)	i	i	i	?	i	i
CC(=O)Nc1c(Cl)cc2c(c1Cl)Cc1cc(C#N)ccc1-2	i	0.92µM	i	1.2µM	i	i
NC(=O)c1ccc(NC(=O)COC(=O)CCC(=O)c2ccc(Cl)cc2)cc1	i	i	i	i	i	i
COc1ccccc1NS(=O)(=O)c1cccc(NC(=O)Nc2ccccc2)c1	?	21µM	15µM	?	i	i
COc1ccc(C(=O)C2CCCN(C(=O)c3ccc4nccnc4c3)C2)c(C)c1 (stereo unspecified)	?	i	?	i	i	i
COCC(C)OC(=O)c1c(N)n(-c2ccc(OC)c(OC)c2)c2nc3ccccc3nc12 (stereo unspecified)	i	i	i	i	i	i
Cc1c(NC(=O)c2sc3ccccc3c2Cl)cccc1-c1nc2ccccc2o1	i	?	i	i	nt	nt
C=CCn1c(Cc2cccs2)nnc1SCC(=O)Nc1cc(OC)cc(OC)c1	?	?	16µM	i	i	i
COCC(=O)Nc1cc(C(=O)NC2Cc3ccccc3C2)cc2nc(-c3cccnc3)n(C)c12	i[9.04 µM]	nt	i	nt	nt	nt
CCOC(=O)/C=C1\Nc2ccccc2OC1=O	8.2µM	i	10µM	i	i	i
Cc1ccc(N(CC(=O)N2CCN(c3ccc(F)cc3)CC2)S(=O)(=O)c2c(C)noc2C)cc1	15µM	i	?	i	i	i
Cn1nc(C(=O)NCc2ccc(Cl)cc2)c2c1-c1ccccc1S(=O)(=O)C2	?	i	?	i	i	i
O=C(NC1CC(=O)N(c2cccc(F)c2)C1)N1CCN(C(=O)c2ccco2)CC1 (stereo unspecified)	i	i	i	i	i	i
O=C(C[C@H]1CC[C@@H]2[C@H](COC[C@H](O)CN2Cc2cccc(C(F)(F)F)c2)O1)NCCc1ccccc1	20.6µM	?	13µM	i	?	i
CC1(C)CC(=O)c2c(O)cc(OCC(=O)Nc3ccc(CCO)cc3)cc2O1	15µM	i	21µM	i	i	i
OCCNc1c2ccccc2nc2c(F)c(F)c(F)c(F)c12	2.1µM	?	2.3µM	i	4.6µM	?
Clc1cccc(N2CCN(c3ncnc4c3nc3n4CCCCC3)CC2)c1	15µM	15µM	10µM	13µM	nt	nt
Cc1oc(=O)c(NC(=O)c2ccccc2)cc1C(=O)c1ccccc1	?	i	?	i	i	i
NC(=O)/C(=C/c1ccco1)C(N)=S	i	i	i	i	i	i
CCCCCC(=O)N1CCN(S(=O)(=O)c2ccc3c(c2)OCCO3)CC1	i	?	i	i	i	i
SMILES	TDP1 cell CPT	KB-V1 MDR tox	TDP1 cell noCPT	KB-3-1 tox	HT1080 IDH1KD tx	HT1080NT lethal
CCN1CCCC1CNC(=O)c1ccc(N2CCCC2=O)cc1 (stereo unspecified)	i	i	i	i	i	i
O=C(Nc1ncccn1)C1=C(O)c2ccccc2S(=O)(=O)N1Cc1ccccc1	i	i	i	?	i	i
O=C(Nc1ccccc1)Nc1ccc(Cl)c([N+](=O)[O-])c1	i	?	i	?	i	i
O=C1c2ccccc2-c2nc3ccccc3cc21	?	i	?	i	i	i
Cc1cccc(CNc2ncc(-c3cccc([N+](=O)[O-])c3)n2C)c1	?	?	16.4µM	i	i	i
CCOC(=O)c1[nH]c(C)c(C(=O)Nc2ccc(F)cc2)c1C	i	i	i	i	i	i
Cc1cccc(NC(=O)CN2C(=O)CC(c3ccccc3)Sc3ccccc32)c1 (stereo unspecified)	nt	?	nt	i	nt	nt
COc1ccc(-c2nc3cc(C)c(Br)c(C)n3c2CC(C)(C)C)cc1OC	i	i	i	i	?	i
COc1ccc(/C=N\NC(=O)c2sccc2C)cc1Cn1nc(C)cc1C	7.3µM	6.5µM	?	?	i	i
CCOC(=O)c1c(NC(=O)/C=C/C(=O)O)sc(C)c1-c1ccc(C(C)(C)C)cc1	13µM	?	21µM	i	5.8µM	8.2µM
CN(C)c1ccc(NS(=O)(=O)c2ccc(-c3csnn3)cc2)cc1	?	i	13µM	i	i	i
Cc1cccc(CN2C[C@H](Sc3ccccn3)C[C@H]2C(=O)Nc2ccc3sc(C)nc3c2)c1	i[9.04 µM]	nt	i	nt	nt	nt
CC(OC(=O)COc1ccccc1Cc1ccccc1)C(=O)N(C)c1ccccc1 (stereo unspecified)	i	i	?	i	i	i
CCNc1nc(OC)nc(Oc2ccc(=O)n(-c3ccccc3)n2)n1	i	i	i	i	i	i
Clc1cccc(CSc2ncnc3c2ncn3C2CCCCO2)c1 (stereo unspecified)	?	i	16µM	i	i	i
CC(C)(C)OC(=O)NCc1ccc(NC(=O)c2nc[nH]c2C(=O)N[C@@H](Cc2ccccc2)C(=O)OC(C)(C)C)cc1	15µM	i	12µM	?	i	i
COc1ccc(C(=O)C(C)Oc2cccc(NC(=O)c3cccc([N+](=O)[O-])c3)c2)cc1 (stereo unspecified)	?	2.31µM	20.6µM	i	i	i
CCOc1ccc(OCC)c(NC(=O)CN2CCN(CC)CC2)c1	i	i	i	i	i	i
CS(=O)(=O)c1cccc(-c2nnc(NC(=O)c3ccc(S(=O)(=O)N4CCCC4)cc3)o2)c1	i	i	i	i	i	i
CCC(CC)C(=O)N(C)c1c(C)nc2c(OCc3ccccc3OC)cccn12	?	i	14.6µM	i	i	?
O=C1c2cccc3c([N+](=O)[O-])ccc(c23)C(=O)N1Cc1cccnc1	3.7µM	i	4.6µM	?	12µM	8.2µM
c1ccc(-c2nc(NCc3ccco3)c3ccccc3n2)nc1	2.59µM	?	2.59µM	5.8µM	?	i

Bioassay records as filed in PubChem BioAssay.
